Laboratory results published in PubChem BioAssay AID651592 (Sanford-Burnham Center for Chemical Genomics, 2012).
Activity calls are given as the source filed them.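 The calls were made as follows: active = NF-kB reporter IC50 at most 10 µM, IL-8 IC50 within fivefold of it with bacterial filtrate but not with TNF-alpha; inactive = the rest.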

Each compound was assayed against Interleukin-8 (Homo sapiens) (UniProt P10145) (assay: inhibitors of NFkB activation in CF airway cells, SAR follow-up, KKLEB cells, panel, IL8 HTRF, NFkB-GFP (AID 651592;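 also: immortalized cystic fibrosis airway epithelial KKLEB cells with an NF-kB GFP reporter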)). Details: PAF/TNFa-induced NFkB-GFP / IL8 HTRF, mean of runs.
Interleukin-8 (Homo sapiens), sequence (P10145 whole entry, looked up): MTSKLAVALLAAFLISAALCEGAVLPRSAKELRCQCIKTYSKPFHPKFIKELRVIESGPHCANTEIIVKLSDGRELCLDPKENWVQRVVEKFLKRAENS
For `O=C(Nc1ccc(N2CCN(C(=O)c3ccccc3F)CC2)cc1)c1cccc(Br)c1`, the outcome was “active”. In the case of `O=C(Nc1ccc(N2CCN(C(=O)c3ccccc3)CC2)cc1)c1ccccn1`, the outcome is reported as “active”. `Cc1ccc(CNCc2cc3c(C(C)(C)C)nn(-c4ccccc4)c3[nH]c2=O)cc1` was tested, and the outcome was “active”. In the case of `O=C(Nc1ccc(N2CCN(C(=O)c3ccccc3)CC2)cc1)c1cncc(Br)c1`, the outcome is reported as “active”. For `O=C(Nc1ccc(N2CCN(C(=O)c3ccccc3)CC2)cc1)c1cccnc1`, the outcome was “active”. With `O=C(Nc1ccc(N2CCN(C(=O)c3ccc(F)cc3)CC2)cc1)c1cccc(Br)c1` the outcome was “active”. For `CCOc1ccc(NCc2cc3c(C)nn(-c4ccccc4)c3[nH]c2=O)cc1`, the outcome was “active”. In the case of `O=C(Nc1ccc(N2CCN(C(=O)c3ccccc3Cl)CC2)cc1)c1ccccc1`, the outcome is reported as “inactive”. In the case of `O=C(Nc1ccc(N2CCN(C(=O)c3ccccc3)CC2)cc1)c1cccc(Br)c1`, the outcome is reported as “active”. In the case of `O=C(Nc1ccc(N2CCN(C(=O)c3ccccc3)CC2)cc1)c1ccncc1`, the outcome is reported as “active”. For `CCOc1ccc(NCc2cc3c(C(C)(C)C)nn(-c4ccc(Cl)cc4)c3[nH]c2=O)cc1`, the outcome was “active”. For `O=C(Nc1ccc(N2CCN(C(=O)c3ccc(F)cc3)CC2)cc1)c1cncc(Br)c1`, the outcome was “active”. `O=C(Nc1ccc(N2CCN(C(=O)c3ccccc3)CC2)cc1)c1cc(Br)cc(Br)c1` was tested, and the outcome was “active”. `O=C(Nc1ccc(N2CCN(C(=O)c3ccccc3F)CC2)cc1)c1ccccc1` was tested, and the outcome was “active”. In the case of `O=C(Nc1ccc(N2CCN(C(=O)c3ccccc3Cl)CC2)cc1)c1ccncc1`, the outcome is reported as “active”. `CCOc1ccc(NCc2cc3c(-c4ccc(F)cc4)nn(-c4ccccc4)c3[nH]c2=O)cc1` was tested, and the outcome was “active”. `O=C(Nc1ccc(N2CCN(C(=O)c3ccccc3F)CC2)cc1)c1ccncc1` was tested, and the outcome was “active”. With `O=C(Nc1ccc(N2CCN(C(=O)c3ccc(F)cc3)CC2)cc1)c1cc(Br)cc(Br)c1` the outcome was “active”. `O=C(Nc1ccc(N2CCN(C(=O)c3ccccc3F)CC2)cc1)c1ccccn1` was tested, and the outcome was “active”. With `O=C(Nc1ccc(N2CCN(C(=O)c3ccccc3Cl)CC2)cc1)c1cncc(Br)c1` the outcome was “active”. With `O=C(Nc1ccc(N2CCN(C(=O)c3ccccc3)CC2)cc1)c1ccccc1` the outcome was “active”. In the case of `O=C(Nc1ccc(N2CCN(C(=O)c3ccccc3F)CC2)cc1)c1cc(Br)cc(Br)c1`, the outcome is reported as “active”. In the case of `O=C(Nc1ccc(N2CCN(C(=O)c3ccc(F)cc3)CC2)cc1)c1ccccn1`, the outcome is reported as “active”. With `O=C(Nc1ccc(N2CCN(C(=O)c3ccccc3Cl)CC2)cc1)c1cc(Br)cc(Br)c1` the outcome was “active”. For `O=C(Nc1ccc(N2CCN(C(=O)c3ccccc3F)CC2)cc1)c1cccnc1`, the outcome was “active”. For `O=C(Nc1ccc(N2CCN(C(=O)c3ccccc3Cl)CC2)cc1)c1ccccn1`, the outcome was “active”. In the case of `O=C(Nc1ccc(N2CCN(C(=O)c3ccc(F)cc3)CC2)cc1)c1ccncc1`, the outcome is reported as “active”. With `Cc1ccc(NCc2cc3c(C(C)(C)C)nn(-c4ccccc4)c3[nH]c2=O)cc1` the outcome was “active”. `O=C(Nc1ccc(N2CCN(C(=O)c3ccc(F)cc3)CC2)cc1)c1ccccc1` was tested, and the outcome was “active”. With `CCOc1ccc(NCc2cc3c(C(C)(C)C)nn(-c4ccccc4)c3[nH]c2=O)cc1` the outcome was “active”. In the case of `O=C(Nc1ccc(N2CCN(C(=O)c3ccccc3Cl)CC2)cc1)c1cccnc1`, the outcome is reported as “active”. With `CCOc1ccc(NCc2cc3c(-c4ccc(OC)c(OC)c4)nn(-c4ccccc4)c3[nH]c2=O)cc1` the outcome was “active”. With `O=C(Nc1ccc(N2CCN(C(=O)c3ccc(F)cc3)CC2)cc1)c1cccnc1` the outcome was “active”. With `O=C(Nc1ccc(N2CCN(C(=O)c3ccccc3Cl)CC2)cc1)c1cccc(Br)c1` the outcome was “active”.
